Out of some 310,000 compounds screened, about 14,000 (4.5%) showed an effect of 50% or more. Effects have a minus sign here. The sample holds strong results, similar compounds and a random draw of the others, so the mix is not that of the screen.
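Also: peak tail current of the secondary pulse compared with the same well before compound.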

Sequence of human ether-à-go-go-related gene (hERG) potassium channel (Q12809 whole entry, looked up): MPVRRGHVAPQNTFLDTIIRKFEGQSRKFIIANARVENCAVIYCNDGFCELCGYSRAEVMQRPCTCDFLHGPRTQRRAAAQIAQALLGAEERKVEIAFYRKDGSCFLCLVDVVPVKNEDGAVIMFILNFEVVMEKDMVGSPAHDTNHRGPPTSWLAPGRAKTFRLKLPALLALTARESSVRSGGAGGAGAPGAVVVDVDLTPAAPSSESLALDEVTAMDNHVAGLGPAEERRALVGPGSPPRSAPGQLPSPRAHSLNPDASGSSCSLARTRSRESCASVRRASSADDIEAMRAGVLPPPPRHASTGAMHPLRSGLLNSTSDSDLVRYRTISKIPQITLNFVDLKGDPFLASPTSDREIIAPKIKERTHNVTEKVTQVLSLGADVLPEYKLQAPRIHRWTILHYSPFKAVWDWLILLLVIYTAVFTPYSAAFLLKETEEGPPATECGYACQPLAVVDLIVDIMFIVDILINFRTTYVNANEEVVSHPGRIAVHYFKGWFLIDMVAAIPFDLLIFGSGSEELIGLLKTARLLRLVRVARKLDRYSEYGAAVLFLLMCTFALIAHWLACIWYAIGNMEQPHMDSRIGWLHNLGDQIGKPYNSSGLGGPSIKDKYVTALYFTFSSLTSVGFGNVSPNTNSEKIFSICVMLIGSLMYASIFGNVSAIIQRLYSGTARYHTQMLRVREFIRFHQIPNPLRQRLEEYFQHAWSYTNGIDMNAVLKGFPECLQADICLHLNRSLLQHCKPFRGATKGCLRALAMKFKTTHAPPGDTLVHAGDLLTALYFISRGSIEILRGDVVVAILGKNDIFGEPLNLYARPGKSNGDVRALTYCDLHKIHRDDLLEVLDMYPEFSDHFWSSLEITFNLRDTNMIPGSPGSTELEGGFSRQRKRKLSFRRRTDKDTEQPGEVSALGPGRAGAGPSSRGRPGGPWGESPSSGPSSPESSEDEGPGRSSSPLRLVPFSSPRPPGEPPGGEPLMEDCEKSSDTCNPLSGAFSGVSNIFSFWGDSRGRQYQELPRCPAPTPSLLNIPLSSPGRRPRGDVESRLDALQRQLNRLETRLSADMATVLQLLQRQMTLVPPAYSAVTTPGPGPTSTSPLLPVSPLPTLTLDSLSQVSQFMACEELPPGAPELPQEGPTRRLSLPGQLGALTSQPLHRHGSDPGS

This test addresses human ether-à-go-go-related gene (hERG) potassium channel (human, UniProt Q12809). Description: primary screen, population patch clamp on CHO cells stably expressing hERG; higher = less effect of the substance.
As to `c1ccc(N(c2ccccc2)c2nc(-n3ccnc3)nc(-n3ccnc3)n2)cc1`, the “hERG current change (%, negative = inhibition) at 10uM” value is recorded as -24.2%.

In the case of `Cc1nc(NCCCN2CCOCC2)c2oc3ccccc3c2n1.Cl`, the “hERG current change (%, negative = inhibition) at 10uM” value stood at -15.5%.

Take `COc1cccc(NC(=S)NC2CC3CCCC(C2)N3C2CCCC2)c1` (centres unmarked): the “hERG current change (%, negative = inhibition) at 10uM” value is -33.6%.

As for `CCC(C)N(CC(=O)NCc1ccc(OC)cc1)C(=O)c1csnn1` (centres unmarked), the “hERG current change (%, negative = inhibition) at 10uM” value is -18.3%.

Regarding `O=C(COC(=O)c1ccc(Br)o1)Nc1cccc(S(=O)(=O)N2CCCCCC2)c1`, the “hERG current change (%, negative = inhibition) at 10uM” value was -14.9%.

As to `O=C(C[n+]1ccccc1)N/N=C/c1cccs1.[Cl-]`, the “hERG current change (%, negative = inhibition) at 10uM” value is given as 12%.

Regarding `O=CNC1CCCc2c1[nH]c1ccc(Cl)cc21` (centres unmarked), the “hERG current change (%, negative = inhibition) at 10uM” value turned out to be -9.15%.

As for `O=C(CCNC(=O)c1ccccc1Cl)NCCCSc1ccccc1`, the “hERG current change (%, negative = inhibition) at 10uM” value was -8.64%.

On to `Cc1ccccc1NC1=CC(=O)CC(C)(C)C1`, for which the “hERG current change (%, negative = inhibition) at 10uM” value is -0.789%.

Regarding `CCOc1ccc(CN2CCN(c3ncnc4scc(-c5ccccc5)c34)CC2)cc1`, the “hERG current change (%, negative = inhibition) at 10uM” value was -75.3%.

Take `CCn1c(SCC(=O)N/N=C/C=C/c2ccccc2[N+](=O)[O-])nnc1-c1ccccc1`: the “hERG current change (%, negative = inhibition) at 10uM” value is -36.6%.

In the case of `CCOC(=O)c1c(C)n(-c2ccc(OC)cc2)c2ccc(O)c(CN(C)C)c12.Cl`, the “hERG current change (%, negative = inhibition) at 10uM” value is reported as -74.2%.

With `CCO[C@H]1OC(C(=O)Nc2ccccc2)=C[C@@H](C2CC2)[C@@H]1CCCO`, the “hERG current change (%, negative = inhibition) at 10uM” value was 1.16%.

As to `O=S(=O)(Cc1ccccc1Cl)N1CCCCC1`, the “hERG current change (%, negative = inhibition) at 10uM” value is 1.5%.

As for `CC1CN(C(C)C)C(C)CC1OC(=O)c1ccccc1` (centres unmarked), the “hERG current change (%, negative = inhibition) at 10uM” value is given as 15.7%.

As to `O=C(c1cccs1)N1CCN(c2ccc(F)cc2)CC1`, the “hERG current change (%, negative = inhibition) at 10uM” value came to -9.63%.

As for `COc1ccc(/C(N)=N/OC(=O)/C=C/c2ccccc2)cc1`, the “hERG current change (%, negative = inhibition) at 10uM” value was -37.2%.

With `N#Cc1sc(C(N)=O)c(-c2ccccc2)c1-c1ccccc1`, the “hERG current change (%, negative = inhibition) at 10uM” value was 9.86%.

With `CCOc1ccc(-n2ccnc(SCC(=O)Nc3ccc(OC)cc3OC)c2=O)cc1`, the “hERG current change (%, negative = inhibition) at 10uM” value is 9.58%.

Turning to `O=[N+]([O-])c1ccc(NCCNS(=O)(=O)c2ccccc2)cc1`, the “hERG current change (%, negative = inhibition) at 10uM” value is -38.9%.

On to `CCCCC(CCC(=O)Nc1ccccc1C(=O)OCC)C(=O)O` (centres unmarked), for which the “hERG current change (%, negative = inhibition) at 10uM” value came to -3.09%.

`Nc1c2c(nc3ccc(Br)cc13)N(C1CCCCC1)CC2.O=C(O)C(=O)O`: the “hERG current change (%, negative = inhibition) at 10uM” value is -70.1%.

For `CCOC(=O)N1CCN(C(=O)CN(c2cc(Cl)ccc2OC)S(=O)(=O)c2ccccc2)CC1`, the “hERG current change (%, negative = inhibition) at 10uM” value is on record as -19.4%.

For the molecule `Cc1cccc(N/C(=N/S(=O)(=O)c2ccccc2)c2ccccc2)n1`, the “hERG current change (%, negative = inhibition) at 10uM” value stood at -24.9%.

Turning to `CC(C)Cn1c(N)c(C(=O)COC(=O)CN2C(=O)C3CC=CCC3C2=O)c(=O)n(C)c1=O` (centres unmarked), the “hERG current change (%, negative = inhibition) at 10uM” value was -4.23%.

As for `COc1ccc(NC(=O)CN2CCN(CC(=O)Nc3ccc(F)cc3)CC2)c(OC)c1`, the “hERG current change (%, negative = inhibition) at 10uM” value was -80.4%.

Regarding `CC1CCC(CN2CCN=C2Nc2ccccc2)CC1` (centres unmarked), the “hERG current change (%, negative = inhibition) at 10uM” value is reported as -14.7%.

For `Cc1cc(C)nc(NC(=O)c2c(F)c(F)c(F)c(C(=O)Nc3cc(C)cc(C)n3)c2F)c1`, the “hERG current change (%, negative = inhibition) at 10uM” value turned out to be -8.14%.

For `COc1ccc(OC)c(Nc2nnc(C)c(=O)[nH]2)c1`, the “hERG current change (%, negative = inhibition) at 10uM” value is recorded as 6.27%.

For `Cc1ccc2cc(CCNS(=O)(=O)c3ccc(F)cc3)c(=O)[nH]c2c1C`, the “hERG current change (%, negative = inhibition) at 10uM” value is reported as 10.9%.

Consider `CCOC(=O)c1c(C)nc2ccccc2c1-c1ccccc1.Cl`, for which the “hERG current change (%, negative = inhibition) at 10uM” value was determined as -30.8%.

On to `CCC(=O)c1ccccc1OCCCN1CCC(Cc2ccccc2)CC1.O=C(O)C(=O)O`, for which the “hERG current change (%, negative = inhibition) at 10uM” value was -78.5%.

On to `CC(C)(C)n1nc2c(c1NC(=O)c1ccccc1F)CS(=O)C2` (centres unmarked), for which the “hERG current change (%, negative = inhibition) at 10uM” value is 15.6%.

As to `Cl.O=C(Nc1ccc(C(=O)OC[C@@H]2CCCN3CCCC[C@H]23)cc1)c1cccc(Br)c1`, the “hERG current change (%, negative = inhibition) at 10uM” value is listed as -69.3%.

As for `C[C@]12CS(=O)(=O)C[C@H]1SC(=S)N2c1ccccc1`, the “hERG current change (%, negative = inhibition) at 10uM” value was -0.916%.

With `COc1ccc2[nH]c3c(NCCN4CCCCC4)ncnc3c2c1`, the “hERG current change (%, negative = inhibition) at 10uM” value is given as -55.9%.

With `O=C(Nc1cccnc1)c1cc(-c2ccccc2)on1`, the “hERG current change (%, negative = inhibition) at 10uM” value came out at 5.06%.

With `CCOC(=O)c1c(C)oc2cc(Cl)c(O)c(CN(C)C)c12`, the “hERG current change (%, negative = inhibition) at 10uM” value is -6.79%.

Regarding `CCOC(=O)C1CCN(C/C=C/c2ccccc2)CC1`, the “hERG current change (%, negative = inhibition) at 10uM” value is on record as -28.2%.

Turning to `CCCn1c(=O)[nH]c(=O)c2c1nc(-c1ccc(OC)c(Br)c1)n2CCOC`, the “hERG current change (%, negative = inhibition) at 10uM” value is listed as -20.1%.

As for `Cc1ccc(N2CC(C(=O)N3CCN(c4ccccc4)CC3)CC2=O)cc1` (centres unmarked), the “hERG current change (%, negative = inhibition) at 10uM” value is listed as -17.6%.

Turning to `c1ccc(-n2nnnc2NC2CCCCC2)cc1`, the “hERG current change (%, negative = inhibition) at 10uM” value stood at 11%.

Regarding `CC(C)c1nc2ccc(NC(=O)C34CC5CC(CC(C5)C3)C4)cc2[nH]1`, the “hERG current change (%, negative = inhibition) at 10uM” value came out at 4.9%.

As for `O=C(c1ccco1)N1CCN(CC(O)Cn2c3ccccc3c3ccccc32)CC1` (centres unmarked), the “hERG current change (%, negative = inhibition) at 10uM” value came out at -41.9%.

The values above are taken from PMC4336329 (PLoS ONE, 2015).
